Source: PubChem BioAssay (Broad Institute)
An excerpt weighted towards active compounds, which were near 3.4% of everything screened.
Wnt act: Wnt/beta-catenin pathway activators, primary screen, cell-based, plate reader, single point; activation, % at 9.35 µM; Wnt/beta-catenin reporter cell assay, activator; hit rate 1.2% among 300,000; in the data active = activation above about 30%, passing the limit was not always enough; inconclusive = no clear call, values can overlap the other calls;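 also: 0% = neutral control wells and 100% = positive control wells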
miR122 inh: miR-122 Renilla sensor signal increase in Huh7, primary screen, miR-122 inhibitor project, cell-based, single point, plate reader; hit rate 0.3% among 340,000; AID 602342, 2012; activation (reporter increase), % at 12.5 µM; Huh7 miR-122 Renilla luciferase sensor, 48 h; neutral wells = 0, positive control = 100;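 active = mean replicate activation score at least 90 and every replicate individually at or above 90; inconclusive = only one of the two criteria met; inactive = neither criterion met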;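 also: higher luciferase means less miR-122 activity so hits act as miR-122 inhibitors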
esBAF inh: Bmi1 luciferase reporter increase in mESCs, primary screen, esBAF inhibitor project, mouse ES cells, Bmi1 luciferase knock-in, single point. 24 h; 100% = twice the neutral-well signal. reporter increase, % at 12.5 µM. hit rate 2% among 350,000; in the data active = activation above about 40%; inconclusive = no clear call, values can overlap the other calls;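 also: 0% = median of the plate's neutral control wells and 100% = double that signal; a rise in the Bmi1 reporter signal indicates esBAF inhibition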
HIV Env fusion: inhibitors of HIV-1 Env-driven cell-cell fusion, primary screen, HeLa-JRFL effector, CEM21 target cells, luciferase; inhibition, % at 12.3 µM; hit rate 1.1% among 360,000; AID 651610, 2012;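 active = mean replicate inhibition score of at least 50 and every replicate individually at or above 50; inconclusive = only one of the two criteria met; inactive = mean below 50 and not all replicates reaching 50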;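 also: 0% = plate neutral controls and 100% = maraviroc near 300 nM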
MITF act: activators of MITF-driven TRPM1 promoter reporter, primary screen, cell-based, SK-MEL-5, luciferase, single point; activation, % at 12.5 µM; AID 588334, 2011; SK-MEL-5 TRPM1-promoter luciferase, 24 h; % of positive control, neutral wells = 0; hit rate 0.75% among 300,000;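 active = mean activation of at least 80% with every replicate also reaching 80%; inconclusive = mean reaches 80% but some replicate falls short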;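 also: 0% = neutral control wells and 100% = parthenolide positive control wells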
* marks the source's active call; other numbers are inactive results; ? = inconclusive; . = no result given; [ ] = remark or other dose.

SMILES | Wnt act | miR122 inh | esBAF inh | HIV Env fusion | MITF act
Cc1ccc(-c2cc(C(=O)NCc3ccccn3)c3ccccc3n2)cc1 | . | . | 19 | . | 32
CC(C)C(=O)Nc1cccc(NC(=S)NC(=O)c2ccc3c(c2)OCO3)c1 | 27 | . | 62* | -84 | 76
CC(=O)Nc1ccc(-c2csc(NCc3ccco3)n2)cc1 | . | -1 | . | . | 123*
Cc1ccc(S(=O)(=O)NCC(=O)OCC(=O)NCc2ccc3c(c2)OCO3)cc1 | -1 | -4 | 1 | 68* | 5
CCn1c(COc2c(C)cccc2C)nnc1SCC(=O)N1CCN(c2ccccc2)CC1 | . | 0 | 5 | . | -10
COC(=O)c1sc(NC(=O)COc2ccccc2C)nc1C | 1 | . | . | -7 | 44
COc1cccc(C(=O)Nc2ccc3c(c2)C(=O)N(C)[C@@H]2CC[C@H](CC(=O)NCc4ccccc4F)O[C@@H]2CO3)c1 | . | -22[16.7 µM] | 6 | . | .
O=C(Nc1cccc(Cl)c1)N[C@@H]1CC[C@@H](CCNC(=O)C2CCCC2)O[C@@H]1CO | . | 3[16.7 µM] | -3 | -11[16.7 µM] | .
O=C(COC(=O)c1c(F)cccc1Cl)NC1CCCC1 | 3 | -2 | 50* | -7 | 29
O=C(OCC(=O)N1CCC(Cc2ccccc2)CC1)c1ccccc1O | -3 | -1 | . | 3 | 90*
Fc1ccc(Nc2nc(-c3cccnc3)cs2)cc1 | 25 | . | . | -29 | 68
O=C(CN1CCOCC1)N[C@@H]1CC[C@H](CCNC(=O)Nc2cc(F)ccc2F)O[C@@H]1CO | . | . | 3 | -26[16.7 µM] | .
COc1cc(C(F)(F)F)ccc1C(=O)NCCc1ccco1 | 4 | -1 | 60* | 8 | 107*
COc1ccc([Si](C)(C)[C@H]2[C@H](CC(=O)N(CCO)Cc3ccccc3)O[C@@]3(C(=O)N(C)c4ccccc43)[C@@H]2C)cc1 | . | . | . | -13[16.7 µM] | .
COCC(=O)Nc1ccc2c(c1)C(=O)N(C)C[C@H](OC)[C@H](C)CN(Cc1ccccn1)[C@@H](C)CO2 | . | . | 0 | -6[16.7 µM] | .
C[C@@H]1CCCCO[C@H](CN(C)Cc2ccc(C(=O)O)cc2)[C@H](C)CN([C@@H](C)CO)C(=O)c2cc(NC(=O)Nc3ccc4c(c3)OCO4)ccc2O1 | . | 3[16.7 µM] | -1 | -14[16.7 µM] | .
Cc1ccnc(NC(=O)c2ccc(Cl)s2)c1 | . | -3 | 61* | . | 87*
Cc1ccc(C(=O)/C=C/c2cn(CN3CCN(C)CC3)c3ccccc23)cc1 | . | -5 | 55* | -47 | 80
COc1ccccc1C(=O)Nc1ccc2c(c1)OC[C@@H](C)N(C)C[C@H](C)[C@@H](OC)CN(C)C2=O | . | -10[16.7 µM] | 18 | 3[16.7 µM] | .
O=C(C[C@@H]1C[C@H]2c3cc(NS(=O)(=O)c4ccccc4)ccc3O[C@H]2[C@H](CO)O1)NCC1CC1 | . | 1[16.7 µM] | 6 | -30[16.7 µM] | .
Brc1ccc(-c2noc(C3CCCCC3)n2)cc1 | 56* | . | . | -18 | 58
O=c1c2sc(-c3ccccc3)cc2nc2n1CCCCC2 | 56* | -4 | . | -46 | .
COc1ccc(/C=C/C(=O)c2ccc(O)cc2)cc1 | 1 | -5 | 17 | . | 47
Cn1c(SCCOc2ccccc2Cl)nnc1-c1cccs1 | 10 | 0 | 13 | -54 | 23
Cc1nc2ccc(NC(=O)Cc3cccc(F)c3)cc2s1 | 0 | . | . | 4 | -4
SMILES | Wnt act | miR122 inh | esBAF inh | HIV Env fusion | MITF act
CC(=O)c1cccc(NC(=O)COC(=O)c2ccccc2C)c1 | 17 | -1 | 44* | -18 | 97*
Cc1ccccc1S(=O)(=O)NC(=O)C1(C)CCN1C(=O)CCc1ccc(Cl)cc1Cl (stereo unspecified) | -5 | -3 | -1 | 71* | .
CCOCC(=O)N1CCN(Cc2ccc3c(c2)OCO3)CC1 | 31* | 16 | 0 | 1 | 0
O=C(CN1CCOCC1)N[C@@H]1CC[C@@H](CCn2cc(C3CC3)nn2)O[C@@H]1CO | . | . | -2 | -14[16.7 µM] | .
O=C(COC(=O)c1ccc(O)cc1)c1ccc2c(c1)OCCO2 | 38* | -6 | 38 | -111 | 79
CS(=O)(=O)Nc1ccc2c(c1)[C@@H]1C[C@@H](CC(=O)NCc3ccc(Cl)cc3)O[C@H](CO)[C@@H]1O2 | . | -6[16.7 µM] | -2 | 2[16.7 µM] | .
